# Experimental data reported in PubChem BioAssay (NCI).
# Values joined by “and” are separate entries in the source; they are usually repeats but may differ in a detail not shown here. Identical values can stand only once. Compounds without any hit were thinned out: in the full panel of roughly 83,000, 20% have a hit.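 Plates (96-well) were seeded with cells, treated with compound at one concentration, and incubated for 48 hours before percent growth was determined.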 Active and inactive are the calls of the source. The calls were made as follows: active = growth percent below 10; inactive = the rest.
# Experiments:
# Assay in all cases: NCI-60 one-dose screen, 48 h (100 = growth as untreated, 0 = no growth, -100 = all killed)
# Details in all cases: 10 µM unless noted
# [1] = system: UACC-62 melanoma
# [2] = system: TK-10 renal
# [3] = system: SK-MEL-28 melanoma
# [4] = system: EKVX NSCLC
# [5] = system: CAKI-1 renal
structure (smiles),measurement,setting,value
CC(C)=CCc1cc(C2COc3cc4c(c(O)c3C2=O)C=CC(C)(C)O4)c(O)cc1O (stereo unspecified),growth,[1],-86.8% [100 µM] (active) and -97.1% [100 µM] (active)
same,growth,[2],-14.3% [100 µM] (active) and -100% [100 µM] (active)
COc1cc([C@H]2OC[C@H]3[C@@H]2CO[C@@H]3c2cc(OC)c3c(c2)OCO3)cc(OC)c1OC,growth,[1],43.3% [100 µM] (inactive) and 24% [100 µM] (inactive)
same,growth,[2],33.1% [100 µM] (inactive) and 24.9% [100 µM] (inactive)
COc1ccc2nc(NC(=O)/C(C#N)=C/c3ccccc3)sc2c1,growth,[1],36.9% [100 µM] (inactive) and 15.8% [100 µM] (inactive)
same,growth,[2],52.5% [100 µM] (inactive) and -23.1% [100 µM] (active)
Cc1ccc(F)cc1NC(=O)O/N=C(\Cl)C(C)C,growth,[2],65.6% [100 µM] (inactive) and 72.9% [100 µM] (inactive)
Cc1coc2c1C(OC(=O)C(C)C)C1(C)C(C)CCC(O)C1C2=O (stereo unspecified),growth,[1],39% [100 µM] (inactive) and 18.7% [100 µM] (inactive)
same,growth,[2],87.9% [100 µM] (inactive) and 63.5% [100 µM] (inactive)
COC(=O)C(=O)C(C(=O)C(=O)Nc1ccccc1C(C)=O)c1nc2ccc(C(=O)c3ccccc3)cc2[nH]c1=O (stereo unspecified),growth,[1],48.7% [100 µM] (inactive) and 10.4% [100 µM] (inactive)
same,growth,[2],114% [100 µM] (inactive) and 17.9% [100 µM] (inactive)
O=C(O)c1n[nH]nc1Cl,growth,[1],43.6% [100 µM] (inactive) and 103% [100 µM] (inactive)
same,growth,[2],98.7% [100 µM] (inactive) and 107% [100 µM] (inactive)
CC(=N/N=C/c1ccccn1)/C(C)=N/N=C(C)/C(C)=N/N=C(C)/C(C)=N/N=C(C)/C(C)=N\N=C\c1ccccn1,growth,[2],99.9% [100 µM] (inactive) and 81.3% [100 µM] (inactive)
CNc1nc2c(C)ccc3[nH]c(N(C)C)nc3c-2n1,growth,[1],30.8% [100 µM] (inactive) and 2.14% [100 µM] (active)
same,growth,[2],60% [100 µM] (inactive) and 12.5% [100 µM] (inactive)
COc1c2c(c3c(c1OC)c(=O)c1ccccc1n3C)OCO2,growth,[1],58.8% [100 µM] (inactive)
same,growth,[2],74.8% [100 µM] (inactive)
NC(=S)Nc1[nH]c(=S)nc2c1SC1=N/C(=C\c3ccco3)C(=O)N12,growth,[1],25.1% [100 µM] (inactive) and 18.6% [100 µM] (inactive)
same,growth,[2],75.1% [100 µM] (inactive) and 26.4% [100 µM] (inactive)
Nc1ccn(C2OC(CO)C(O)C2O)c(=O)n1 (stereo unspecified),growth,[3],58.1% (inactive) and 105% (inactive) and 110% (inactive)
same,growth,[4],99.2% (inactive) [middle of 4 runs]
same,growth,[5],26.9% (inactive) and 4.29% (active) and 95.4% (inactive)
NC(N)=Nc1ccc(CC(N)C(=O)O)cc1 (stereo unspecified),growth,[2],107% [12.5 µM] (inactive) and 111% [12.5 µM] (inactive)
O=C1C=CC=C/C1=C1\N=C(c2ccccc2OCC(=O)c2ccc(Br)cc2)SS1,growth,[1],48.5% [100 µM] (inactive) and 35.3% [100 µM] (inactive)
same,growth,[2],65.8% [100 µM] (inactive) and 57.6% [100 µM] (inactive)
O=c1c2ccccc2nc(-c2ccccc2)n1/N=C/c1ccccc1[N+](=O)[O-],growth,[2],66.7% [100 µM] (inactive) and 0.136% [100 µM] (active)
CCO/C=N\C1=C(C#N)SC2=N/C(=C\c3ccc(OC)cc3)C(=O)N21,growth,[1],71.9% [100 µM] (inactive) and 70.7% [100 µM] (inactive)
same,growth,[2],92.7% [100 µM] (inactive) and 103% [100 µM] (inactive)
COc1ccc2cc1Oc1ccc(cc1)CC1c3cc(OC)c(cc3CCN1C)Oc1c(OC)c(OC)cc3c1C(C2)N(C)CC3 (stereo unspecified),growth,[2],-57.1% [75 µM] (active) and -97.5% [75 µM] (active)
CO/C(N)=C(\C#N)N=Cc1ccc2ccccc2c1,growth,[2],12.8% [100 µM] (inactive) and -44.8% [100 µM] (active)
CC(=O)c1ccc(NC(=O)/C(CC(=O)/C=C/c2ccccc2)=N/NC(N)=S)cc1,growth,[2],125% [100 µM] (inactive) and 43.7% [100 µM] (inactive)
O[C@H]1[C@H](O)[C@@H](Cn2nnc(-c3ccccc3)c2-c2ccccc2)OCO[C@@H]1Cn1nnc(-c2ccccc2)c1-c1ccccc1,growth,[1],-77.8% [100 µM] (active)
same,growth,[2],-89.7% [100 µM] (active)
NNc1[nH]c(=S)[nH]c1C(N)=O,growth,[2],121% [100 µM] (inactive) and 111% [100 µM] (inactive)
Clc1ccc(C2NN=C3c4ccccc4OCC32)cc1 (stereo unspecified),growth,[2],7.98% [100 µM] (active) and 5.96% [100 µM] (active)
N#Cc1nc(-c2cccc(-c3nc(C#N)c(N)o3)n2)oc1N,growth,[2],96.3% [100 µM] (inactive) and 84.9% [100 µM] (inactive)
N#CC(=S)Nc1ccc(F)cc1,growth,[1],8.57% [100 µM] (active) and 0.965% [100 µM] (active)
same,growth,[2],33.9% [100 µM] (inactive) and 8.52% [100 µM] (active)
CC(C)C1OC(N)=C(C#N)C1(C#N)C#N (stereo unspecified),growth,[2],62.1% [100 µM] (inactive) and 24.7% [100 µM] (inactive)
CNC(=S)c1nnsc1N,growth,[2],103% [100 µM] (inactive) and 37.1% [100 µM] (inactive)
C[C@]12CC[C@@H]3c4ccc(OS(N)(=O)=O)cc4CC[C@H]3[C@@H]1CCC2=O,growth,[2],31.9% [100 µM] (inactive) and 68.9% [100 µM] (inactive)
COc1ccc(-c2nc3ccccc3c(=S)n2OC(C)=O)cc1,growth,[2],47% [25 µM] (inactive) and -21.7% [25 µM] (active)
CC1OC(Oc2c(-c3cc(O)c(O)c(O)c3)oc3cc(O)cc(O)c3c2=O)C(O)C(O)C1O (stereo unspecified),growth,[1],59.6% [100 µM] (inactive) and -60.3% [100 µM] (active)
same,growth,[2],90.9% [100 µM] (inactive) and 92.6% [100 µM] (inactive)
CC(C)(C)c1cc(C2COC(=O)COCCOCC(=O)OCCOCCO2)cc(C(C)(C)C)c1O (stereo unspecified),growth,[2],-69.6% [100 µM] (active) and -100% [100 µM] (active)
CC(=Nc1ccncc1)C(C)=Nc1ccncc1,growth,[1],-98.5% [100 µM] (active) and -100% [100 µM] (active)
same,growth,[2],-74.8% [100 µM] (active) and -52.5% [100 µM] (active)
COc1ccc(N=C(C)C(C)=Nc2ccc(OC)cc2)cc1,growth,[2],77.8% [100 µM] (inactive) and -88.6% [100 µM] (active)
COC(=O)C(/C(=N/NC(N)=O)C(=O)Nc1ccc(C)cc1)c1nc2ccc([N+](=O)[O-])cc2[nH]c1=O (stereo unspecified),growth,[1],61.4% [100 µM] (inactive) and 23.2% [100 µM] (inactive)
same,growth,[2],111% [100 µM] (inactive) and 43.2% [100 µM] (inactive)
CC1=C2NCN(C)N=C2C(C#N)(C#N)C1(C#N)C#N,growth,[1],-78.8% [100 µM] (active) and -94.8% [100 µM] (active)
same,growth,[2],-7.38% [100 µM] (active) and -90.4% [100 µM] (active)
Cc1cc(N(CCC#N)CCC#N)ccc1/C=N/NC(=O)c1cc(Cl)ccc1O,growth,[2],76.6% [100 µM] (inactive) and 12.3% [100 µM] (inactive)
N#Cc1c(N)oc(-c2cccc([N+](=O)[O-])c2)c1C#N,growth,[1],-82.9% [100 µM] (active) and -75% [100 µM] (active)
same,growth,[2],-44.5% [100 µM] (active) and -69.6% [100 µM] (active)
CCOc1cc2c(cc1O)C=C[C@@H]1[C@@H]2CC[C@]2(C)[C@@H](O)CC[C@@H]12,growth,[2],-4.09% [100 µM] (active) and -100% [100 µM] (active)
CC(C)=CCc1c(OC(=O)c2c(C)cc(O)cc2O)cc(CO)c(CO)c1O,growth,[1],-76.6% [100 µM] (active) and -100% [100 µM] (active)
same,growth,[2],1.66% [100 µM] (active) and -100% [100 µM] (active)
CCC1OC2(C)CC(C#N)(C#N)C1(C#N)C(=N)O2 (stereo unspecified),growth,[1],34.6% [100 µM] (inactive)
same,growth,[2],92.1% [100 µM] (inactive)
